This is part of a sample that, as a whole, favours compounds with a hit. Of some 83,000 tested, about 20% had one in any assay.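 A percent growth of 40 corresponds to 60% growth inhibition; 0 means no net growth; -100 means all cells died. Active threshold: below 10.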 Activity calls are given as the source filed them.
How the values were obtained:
Experiment in all cases: NCI-60 one-dose screen, 48 h (100 = growth as untreated, 0 = no growth, -100 = all killed)
Settings in all cases: 10 µM unless noted
DU-145 prostate = test system: DU-145 prostate
K-562 leukemia = test system: K-562 leukemia
MALME-3M melanoma = test system: MALME-3M melanoma
MDA-MB-231 breast = test system: MDA-MB-231 breast
RXF 393 renal = test system: RXF 393 renal
SF-268 CNS = test system: SF-268 CNS
SF-295 CNS = test system: SF-295 CNS
SF-539 CNS = test system: SF-539 CNS
UACC-257 melanoma = test system: UACC-257 melanoma
M14 melanoma = test system: M14 melanoma

Measured: growth

CCN(CC)c1ccc(\C=N/N=C(N)/C(N)=N\N=C/c2ccc(N(CC)CC)cc2)cc1
inactive: DU-145 prostate 110% | K-562 leukemia 99.3% | MALME-3M melanoma 93.9% | MDA-MB-231 breast 112% | RXF 393 renal 109% | SF-268 CNS 105% | SF-295 CNS 98.9% | SF-539 CNS 107% | UACC-257 melanoma 104% | M14 melanoma 110%

CC(C)(C)CC(C)(C)NC(=O)Nc1ncccc1OCc1ccccc1
inactive: DU-145 prostate 97.1% | K-562 leukemia 89.3% | MALME-3M melanoma 91.8% | MDA-MB-231 breast 96.9% | RXF 393 renal 116% | SF-268 CNS 93.1% | SF-295 CNS 88.3% | SF-539 CNS 102% | UACC-257 melanoma 85.8% | M14 melanoma 103%

C=C1C(=O)O[C@H]2[C@H]1CC/C(Cn1cc(-c3ccccc3)nn1)=C\CC[C@@]1(C)O[C@@H]21
inactive: SF-268 CNS 61.2% | SF-295 CNS 75%
active: DU-145 prostate -61.8% | K-562 leukemia -3.88% | MALME-3M melanoma -46.2% | MDA-MB-231 breast -13% | RXF 393 renal -74.1% | SF-539 CNS -34.2% | UACC-257 melanoma -46.5% | M14 melanoma -59%

COc1ccc2cc1Oc1ccc(cc1)C[C@H]1c3c(cc4c(c3Oc3cc5c(cc3OC)CCN(C)[C@@H]5C2)OCO4)CCN1C
inactive: DU-145 prostate 59.6% | SF-268 CNS 36.4% | SF-295 CNS 58.1%
active: K-562 leukemia -2.72% | MALME-3M melanoma -46.1% | MDA-MB-231 breast -5.97% | RXF 393 renal -18.7% | SF-539 CNS -55.7% | UACC-257 melanoma -78.4% | M14 melanoma -86.2%

Cc1cccc(/C=C/c2c(C(=O)/C=C/c3ccccc3)c(C)nc3ccccc23)c1
inactive: SF-268 CNS 37.7%
active: DU-145 prostate -62% | K-562 leukemia 3.77% | MALME-3M melanoma -79.3% | MDA-MB-231 breast -14.1% | RXF 393 renal -83% | SF-295 CNS -18.8% | SF-539 CNS -84.9% | UACC-257 melanoma -31.1% | M14 melanoma -12.8%

CCOC(=O)c1cc(C(=O)c2cc(OC)c(OC)c(OC)c2)n2ncccc12
active: RXF 393 renal -4.2% | SF-539 CNS -12.3% | M14 melanoma 3.88%
inactive: DU-145 prostate 23.7% | K-562 leukemia 10.9% | MALME-3M melanoma 44.9% | MDA-MB-231 breast 31.2% | SF-268 CNS 47.7% | SF-295 CNS 13.6% | UACC-257 melanoma 52.1%

COc1cc(-c2cncn2-c2ccc(-c3nc4ccc(F)cc4s3)cc2)ccc1F
inactive: K-562 leukemia 62.8% | MALME-3M melanoma 99.3% | MDA-MB-231 breast 103% | RXF 393 renal 52.5% | SF-268 CNS 81.3% | SF-295 CNS 90% | SF-539 CNS 92.8% | UACC-257 melanoma 79.7% | M14 melanoma 102%
active: DU-145 prostate -7.18%

COc1cc(C2c3cc(OC(C)=O)c(OC)cc3CC3C(=O)OCC32)ccc1OC(C)=O (stereo not given)
inactive: DU-145 prostate 115% | K-562 leukemia 115% | MALME-3M melanoma 112% | MDA-MB-231 breast 105% | RXF 393 renal 115% | SF-268 CNS 111% | SF-295 CNS 112% | SF-539 CNS 99.4% | UACC-257 melanoma 103% | M14 melanoma 106%

c1ccc([P+](c2ccccc2)(c2ccccc2)c2ccc3c4ccc([P+](c5ccccc5)(c5ccccc5)c5ccccc5)c5cccc(c6cccc2c63)c54)cc1
inactive: DU-145 prostate 19.5% | K-562 leukemia 11.8% | RXF 393 renal 42.5% | SF-268 CNS 24.4% | UACC-257 melanoma 15.2% | M14 melanoma 15.4%
active: MALME-3M melanoma -13% | MDA-MB-231 breast 9.37% | SF-295 CNS 3.75% | SF-539 CNS -27.1%

O=C(CN1CCCCC1)Nc1nc(-c2cc3ccccc3oc2=O)cs1
inactive: DU-145 prostate 106% | K-562 leukemia 90.9% | MALME-3M melanoma 103% | MDA-MB-231 breast 103% | RXF 393 renal 100% | SF-268 CNS 94.1% | SF-295 CNS 102% | SF-539 CNS 103% | UACC-257 melanoma 102% | M14 melanoma 107%

Nc1nc2ccccc2c2c(=O)c3cccc(Cl)c3sc12
inactive: DU-145 prostate 94.7% | K-562 leukemia 91.7% | MALME-3M melanoma 101% | MDA-MB-231 breast 78.9% | RXF 393 renal 106% | SF-268 CNS 102% | SF-295 CNS 97.9% | SF-539 CNS 88.4% | UACC-257 melanoma 104% | M14 melanoma 96.9%

Cc1ccc(C(=O)c2ccc(CC(=O)N/N=C/c3ccccc3O)n2C)cc1
inactive: DU-145 prostate 89.6% | K-562 leukemia 84.2% | MALME-3M melanoma 91.4% | MDA-MB-231 breast 82.6% | RXF 393 renal 89.6% | SF-268 CNS 70.9% | SF-295 CNS 97.7% | SF-539 CNS 89.1% | UACC-257 melanoma 95.3% | M14 melanoma 82.9%

O=c1c2ccccc2n2cnc3ccc(Cl)c1c32
inactive: DU-145 prostate 62.8% | K-562 leukemia 97.2% | MALME-3M melanoma 90.7% | MDA-MB-231 breast 90.7% | RXF 393 renal 69.8% | SF-268 CNS 86.9% | SF-295 CNS 85.9% | SF-539 CNS 88.4% | UACC-257 melanoma 95.7% | M14 melanoma 83.9%
